Screening results from PubChem BioAssay.
L3MBTL1 inh = L3MBTL1 (human) inhibition. Q9Y468. AlphaScreen L3MBTL1–H3K9me1 peptide binding. Potency, µM (highest dose often 57.1 µM), actives largely listed as inhibitors. actives 0.66% (n = 230,000); note: nearly all actives have a fitted effect of over 60% in size
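AlphaScreen proximity signal between nickel-chelate acceptor and streptavidin donor beads (final 10 ug/mL) reports binding of 50 nM L3MBTL1 to 75 nM biotin-H3 K9me1 peptide; complex incubated with compounds 30 min at room temperature; cefsulodin titration as control.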
PLK1 PBD block = inhibitors of human PLK1 polo-box domain binding; P53350; Plk1 PBD binding of FITC phosphopeptide, fluorescence polarization; Potency, µM, usual class: inhibitors; actives 2.8% (n = 360,000); note: series mostly up to about 57 µM; nearly all actives have a fitted effect of over 65% in size
VDR inhibitor = inhibitors of human vitamin D receptor; VDR-SRC2-3 peptide fluorescence polarization, 2 h; Potency, µM, usual class: inhibitors; actives 0.93% (n = 400,000); AID 504847
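FP read-out; VDR + SRC2-3 coactivator peptide; 23 nl compound by pintool; 2 h RT incubation; reagents held at 4 deg C, protected from light.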
JMJD2A Tudor = JMJD2A Tudor domain (human) inhibition; Potency, µM (top dose mostly 114 µM), usual class: inhibitors; AlphaScreen JMJD2A-Tudor / H3K4me3 peptide binding; O75164; AID 504339; actives 4.4% (n = 390,000); note: nearly all actives have a fitted effect of over 50% in size
BAZ2B block = blocks human BAZ2B; Q9UIF8; AlphaScreen BAZ2B-H3K14Ac peptide displacement; Potency, µM (series often up to 114 µM), most hits filed as inhibitors; actives 4.4% (n = 360,000); AID 504333; note: nearly all actives have a fitted effect of over 60% in size
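Inhibition is scored as reduced AlphaScreen emission. The BAZ2B/b-H3(5-23)K14Ac complex (50 nM each) in PBS pH 7.4, 0.01% Tween-20 meets compound (up to 110 uM) for 30 min at RT before bead addition.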
HP1b binding inh = blocks HP1-beta chromodomain binding to methylated histone tails | AlphaScreen HP1-beta / biotin-H3K9me3 peptide binding | P83916 | Potency, µM (titrated, usually from 114 µM), most hits filed as inhibitors | actives 0.56% (n = 390,000); note: nearly all actives have a fitted effect of over 70% in size
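Compound inhibition of the preformed complex between 50 nM HP1-beta and 50 nM biotinylated H3K9me3 peptide was read by AlphaScreen. Buffer was PBS pH 7.4 with 0.01% Tween-20. Incubations ran 30 min at room temperature, with 10 ug/mL donor/acceptor beads.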
Each line names hits and unclear results; the compound was inactive in the other large screens. Rows were chosen to be rich in hits. Some 6.9% of all compounds tested hit in one or more screens of this group. Calls come from the whole dose curve; as a rule, active = well fitted curve in the direction sought with a large enough effect; inconclusive = small, poorly fitted or top-dose-only effect, or another doubt; inactive = no such curve, though single readings can be large; an effect the other way counts as inactive or inconclusive.

Cc1ccc(S(=O)(=O)NCC(=O)N2CCC(C)CC2)cc1	PLK1 PBD block 30µM, JMJD2A Tudor inconclusive (no result: L3MBTL1 inh)
CN(C)c1ccc(C(=O)C(O)c2ccccc2Cl)cc1 (stereo not drawn)	none (no result: L3MBTL1 inh, BAZ2B block)
O=C(COc1ccccc1)NC(NC(=S)Nc1ccccc1C(=O)O)C(Cl)(Cl)Cl (stereo not drawn)	PLK1 PBD block 27µM, VDR inhibitor inconclusive, JMJD2A Tudor 32µM, HP1b binding inh inconclusive
O=c1n(Cc2ccccc2)c(O)c2n1Cc1ccccc1N=C2c1ccccc1	none (no result: L3MBTL1 inh, VDR inhibitor, JMJD2A Tudor, BAZ2B block, HP1b binding inh)
Cc1nnc(NC2=NCCC2)s1	JMJD2A Tudor 79µM
Cc1ccc(-c2nc3sc(CCNC(=O)c4ccc(F)c(F)c4)c(C)n3n2)cc1	none (no result: L3MBTL1 inh, PLK1 PBD block)
CC(=O)c1cccc(NC(=O)CN2C(=O)c3cccnc3Sc3ccccc32)c1	none (no result: L3MBTL1 inh, PLK1 PBD block)
CC(C)CSC1=NSC2=NC(=O)/C(=C\c3ccccc3)C(=N)N12	PLK1 PBD block 27µM (no result: L3MBTL1 inh)
CN1CCN(S(=O)(=O)c2ccc(N(C)Cc3ccc(C(F)(F)F)cc3)c([N+](=O)[O-])c2)CC1	JMJD2A Tudor 25.1µM, BAZ2B block 39.8µM, HP1b binding inh inconclusive
O=C(CC1SC(=O)N(c2ccccc2)C1=O)Nc1ccc(Cl)cc1 (stereo not drawn)	PLK1 PBD block 11µM, VDR inhibitor 40µM
CNC[C@H]1Oc2ccc(NC(=O)Nc3ccccc3)cc2CC(=O)N([C@H](C)CO)C[C@H]1C	none (no result: BAZ2B block)
CN(C)C(CNc1ncnc2sc3c(c12)CCCCC3)c1ccco1 (stereo not drawn)	JMJD2A Tudor inconclusive, BAZ2B block inconclusive (no result: L3MBTL1 inh)
COc1ccc(S(=O)(=O)CC(=O)c2cc3cccc(C)c3oc2=O)cc1	PLK1 PBD block 27µM (no result: L3MBTL1 inh)
CNC(=O)C(N)CSC(C)C1=C(C)c2cc3[n-]c(cc4nc(cc5[n-]c(cc1n2)c(C)c5CCC(=O)O)C(CCC(=O)O)=C4C)c(C)c3C(C)SCC(N)C(=O)NC.[Fe+2] (stereo not drawn)	none (no result: L3MBTL1 inh, PLK1 PBD block, JMJD2A Tudor, BAZ2B block, HP1b binding inh)
CC(C)c1ccc(C(=O)NCCCN(C)C)cc1	none
COc1ccccc1N1CCN(C(=O)Cc2cccs2)CC1	none (no result: L3MBTL1 inh)
Cc1cccc(CS(=O)(=O)c2ncc(Cl)c(C(=O)Nc3nc4ccc(F)cc4s3)n2)c1	none (no result: L3MBTL1 inh, PLK1 PBD block)
S=c1[nH]nc(-c2n[nH]c3c2CCC3)n1/N=C/C=C/c1ccccc1	PLK1 PBD block inconclusive, JMJD2A Tudor 50µM (no result: L3MBTL1 inh)
COCC(=O)OCC(=O)c1cc(C)n(-c2ccc(Br)cc2)c1C	PLK1 PBD block 17µM, JMJD2A Tudor inconclusive, BAZ2B block inconclusive (no result: L3MBTL1 inh)
C#CCOCCOCCOCCNc1nc(N2CCN(C(=O)[C@H](Cc3cc4ccccc4[nH]3)n3cc([C@@H](N)Cc4ccc(O)cc4)nn3)CC2)nc(N2CCN(C(=O)[C@H](Cc3cc4ccccc4[nH]3)n3cc([C@@H](N)CC(C)C)nn3)CC2)n1	JMJD2A Tudor 50µM, BAZ2B block inconclusive (no result: L3MBTL1 inh)
Cc1ccc(C2CC(c3cccs3)=NN2S(=O)(=O)c2ccc(C)cc2)cc1 (stereo not drawn)	none
Cc1ccc(NCC(=O)c2ccccc2)cc1Cl	none
Cc1cc(/C=N/n2c(COc3ccccc3C)nc3ccccc3c2=O)c(O)c([N+](=O)[O-])c1	L3MBTL1 inh inconclusive, PLK1 PBD block inconclusive, JMJD2A Tudor 25µM, BAZ2B block inconclusive, HP1b binding inh inconclusive
COC(=O)c1nn(-c2ccc(OC)cc2)c(=O)cc1NN	L3MBTL1 inh inconclusive
Cn1c(/C=N/Nc2nc3ccccc3[nH]2)nc2ccccc21	JMJD2A Tudor inconclusive, BAZ2B block 32µM
Cc1cccc(CNc2cc(-c3c(C)noc3C)ncn2)c1	none (no result: L3MBTL1 inh, PLK1 PBD block, JMJD2A Tudor, BAZ2B block, HP1b binding inh)
Cc1ccn2c(=O)c(C(=O)NCCc3ccc(S(N)(=O)=O)cc3)c(O)nc2c1	none (no result: L3MBTL1 inh, PLK1 PBD block)
COc1ccc(CCNc2oc(COc3ccccc3F)nc2C#N)cc1OC	PLK1 PBD block 27µM, BAZ2B block inconclusive, HP1b binding inh inconclusive
CC(C)(C)c1ccc(C(=O)NNc2ncnc3c2cnn3-c2ccccc2)cc1	none (no result: L3MBTL1 inh, PLK1 PBD block)
COc1ccc(C2/C=C\CN(C(=O)C3CC3)CC(=O)N2Cc2ccc(F)cc2)cc1 (stereo not drawn)	none (no result: L3MBTL1 inh)
S=c1[nH]nc(-c2ccco2)n1/N=C/c1cccc(Cl)c1	PLK1 PBD block inconclusive, JMJD2A Tudor 79.4µM
Cc1oc(-c2cc(F)ccc2F)nc1CN(C)Cc1ccc2nccnc2c1	none
O=C(O)CCCCCCCCCCCc1ccccc1	PLK1 PBD block 24µM, BAZ2B block inconclusive
CCOc1[nH]c(/N=C/c2ccc(OC)cc2)c(C#N)c1C#N	JMJD2A Tudor 25µM, HP1b binding inh inconclusive (no result: L3MBTL1 inh, PLK1 PBD block, BAZ2B block)
COc1ccc(OC)c(CNC(=O)c2nn(-c3ccc(OC)c(Cl)c3)c(=O)c3c2c2ccccc2n3C)c1	none (no result: L3MBTL1 inh, PLK1 PBD block, BAZ2B block)
Cc1cc(C)c(Cn2c(=O)n(CCCCCC(=O)NCc3ccc4c(c3)OCO4)c(=O)c3sccc32)c(C)c1	none (no result: L3MBTL1 inh, PLK1 PBD block)
Nc1scc2c(C(=O)O)nn(-c3ccccc3)c(=O)c12	VDR inhibitor inconclusive, JMJD2A Tudor 79µM, BAZ2B block inconclusive (no result: PLK1 PBD block)
[O-]/[N+](=C\c1ccncc1)c1ccccc1	VDR inhibitor 79µM
CCn1c(-c2cccc(Br)c2)n[nH]c1=S	JMJD2A Tudor 7.9µM
CCc1cc2c(SCc3ccc(C(=O)OC)o3)ncnc2s1	none (no result: L3MBTL1 inh)
COc1cc(-c2n[nH]c(=S)n2/N=C/c2cccn2C)cc(OC)c1OC	JMJD2A Tudor 1.26µM, BAZ2B block inconclusive, HP1b binding inh inconclusive (no result: L3MBTL1 inh)
CC(C)(C)c1csc(NC(=O)Cc2cccs2)n1	BAZ2B block 50µM
COc1ccccc1CNC(=O)COC(=O)c1nccnc1N	BAZ2B block inconclusive (no result: L3MBTL1 inh)
COC(=O)c1ccc(NC(=O)Cn2ccn3nc(-c4ccc(OC)cc4)cc3c2=O)cc1	none (no result: L3MBTL1 inh, PLK1 PBD block)
N#C/C(=N\Nc1ccccc1)C(N)=S	JMJD2A Tudor 22.4µM, BAZ2B block inconclusive
COC(=O)CC1C(C)(C)C(=O)C2CC3C4=CC(=O)OC(c5ccoc5)[C@]4(C)CCC3[C@@]1(C)C2=O (stereo partly drawn)	none (no result: L3MBTL1 inh, PLK1 PBD block, JMJD2A Tudor, BAZ2B block, HP1b binding inh)
O=C1S/C(=C\c2ccc(O)c([N+](=O)[O-])c2)C(=O)N1c1ccccc1Cl	PLK1 PBD block inconclusive, VDR inhibitor inconclusive, JMJD2A Tudor 50µM, BAZ2B block 35µM, HP1b binding inh inconclusive
N#CC1=C(N)Oc2c(oc(CO)cc2=O)C1c1ccsc1 (stereo not drawn)	BAZ2B block 50µM (no result: L3MBTL1 inh)
Cc1cc(C(=O)CSc2cccc[n+]2[O-])c(C)n1-c1ccccc1	BAZ2B block inconclusive
COc1ccc(-c2nc3sc(CCNC(=O)C(=O)Nc4ccc(C)c(F)c4)c(C)n3n2)cc1	none (no result: L3MBTL1 inh, PLK1 PBD block)
